For 14 compounds, inhibition results are on record in ChEMBL document CHEMBL1961873, “Compounds: GSK PKIS; Assays: Nanosyn kinase panel” (2012).

The target of experiment [1] is Rho-associated protein kinase 1 (Homo sapiens) (UniProt Q13464). Particulars: at 1 µM.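 Also: reported values are mean percent inhibition of ROCK1.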
Experiment [2] concerns the target Rho-associated protein kinase 2 (Homo sapiens) (UniProt O75116). The settings on record: at 0.1 µM.
The target is the same in experiment [3]. Particulars: at 1 µM.
For experiment [4], the target named is Ribosomal protein S6 kinase alpha-1 (Homo sapiens) (UniProt Q15418). Particulars: at 0.1 µM.
Chain of Ribosomal protein S6 kinase alpha-1 (Homo sapiens) (Q15418 whole entry): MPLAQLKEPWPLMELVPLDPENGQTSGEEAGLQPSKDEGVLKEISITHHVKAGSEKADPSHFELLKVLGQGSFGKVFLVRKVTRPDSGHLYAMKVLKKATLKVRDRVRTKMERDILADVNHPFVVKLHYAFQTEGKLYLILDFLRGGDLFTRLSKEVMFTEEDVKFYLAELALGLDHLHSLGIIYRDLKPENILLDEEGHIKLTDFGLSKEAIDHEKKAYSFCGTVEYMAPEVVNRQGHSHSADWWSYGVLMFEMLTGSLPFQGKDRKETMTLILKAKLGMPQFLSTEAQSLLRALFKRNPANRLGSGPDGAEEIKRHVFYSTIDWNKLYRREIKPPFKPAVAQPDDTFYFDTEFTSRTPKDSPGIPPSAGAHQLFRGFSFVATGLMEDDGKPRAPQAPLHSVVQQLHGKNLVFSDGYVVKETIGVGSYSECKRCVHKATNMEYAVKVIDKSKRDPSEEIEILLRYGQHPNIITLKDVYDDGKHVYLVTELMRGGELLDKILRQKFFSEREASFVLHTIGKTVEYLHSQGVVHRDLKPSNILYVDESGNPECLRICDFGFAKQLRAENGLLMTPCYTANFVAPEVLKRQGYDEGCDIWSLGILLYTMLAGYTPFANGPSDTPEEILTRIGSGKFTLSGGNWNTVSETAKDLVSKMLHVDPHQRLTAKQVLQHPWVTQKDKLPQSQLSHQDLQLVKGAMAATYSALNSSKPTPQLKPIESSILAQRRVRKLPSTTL
The target is the same in experiment [5]. Particulars: at 1 µM.
In experiment [6] the target is Ribosomal protein S6 kinase alpha-3 (Homo sapiens) (UniProt P51812). The settings on record: at 0.1 µM.
Chain of Ribosomal protein S6 kinase alpha-3 (Homo sapiens) (P51812 whole entry): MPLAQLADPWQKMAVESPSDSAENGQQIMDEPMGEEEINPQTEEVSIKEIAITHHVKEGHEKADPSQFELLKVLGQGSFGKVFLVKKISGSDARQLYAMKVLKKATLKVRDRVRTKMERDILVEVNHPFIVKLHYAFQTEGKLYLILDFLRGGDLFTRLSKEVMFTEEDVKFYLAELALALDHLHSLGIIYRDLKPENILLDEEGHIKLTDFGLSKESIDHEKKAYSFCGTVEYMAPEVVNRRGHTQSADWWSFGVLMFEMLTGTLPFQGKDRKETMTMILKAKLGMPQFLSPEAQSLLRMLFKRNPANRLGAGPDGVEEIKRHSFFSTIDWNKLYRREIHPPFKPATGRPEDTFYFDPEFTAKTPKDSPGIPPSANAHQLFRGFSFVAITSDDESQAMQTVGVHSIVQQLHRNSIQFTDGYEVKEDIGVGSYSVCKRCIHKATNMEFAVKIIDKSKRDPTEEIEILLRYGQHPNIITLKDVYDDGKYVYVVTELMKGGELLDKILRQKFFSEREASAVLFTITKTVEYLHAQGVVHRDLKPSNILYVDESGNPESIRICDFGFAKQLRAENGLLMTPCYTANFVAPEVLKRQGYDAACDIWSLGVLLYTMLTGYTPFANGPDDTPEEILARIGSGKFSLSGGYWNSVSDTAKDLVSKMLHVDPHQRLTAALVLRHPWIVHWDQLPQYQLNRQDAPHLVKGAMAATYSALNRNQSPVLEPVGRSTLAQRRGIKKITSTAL
For experiment [7] the target is unchanged. Particulars: at 1 µM.
In experiment [8] the target is Ribosomal protein S6 kinase alpha-2 (Homo sapiens) (UniProt Q15349). Particulars: at 0.1 µM.
Chain of Ribosomal protein S6 kinase alpha-2 (Homo sapiens) (Q15349 whole entry): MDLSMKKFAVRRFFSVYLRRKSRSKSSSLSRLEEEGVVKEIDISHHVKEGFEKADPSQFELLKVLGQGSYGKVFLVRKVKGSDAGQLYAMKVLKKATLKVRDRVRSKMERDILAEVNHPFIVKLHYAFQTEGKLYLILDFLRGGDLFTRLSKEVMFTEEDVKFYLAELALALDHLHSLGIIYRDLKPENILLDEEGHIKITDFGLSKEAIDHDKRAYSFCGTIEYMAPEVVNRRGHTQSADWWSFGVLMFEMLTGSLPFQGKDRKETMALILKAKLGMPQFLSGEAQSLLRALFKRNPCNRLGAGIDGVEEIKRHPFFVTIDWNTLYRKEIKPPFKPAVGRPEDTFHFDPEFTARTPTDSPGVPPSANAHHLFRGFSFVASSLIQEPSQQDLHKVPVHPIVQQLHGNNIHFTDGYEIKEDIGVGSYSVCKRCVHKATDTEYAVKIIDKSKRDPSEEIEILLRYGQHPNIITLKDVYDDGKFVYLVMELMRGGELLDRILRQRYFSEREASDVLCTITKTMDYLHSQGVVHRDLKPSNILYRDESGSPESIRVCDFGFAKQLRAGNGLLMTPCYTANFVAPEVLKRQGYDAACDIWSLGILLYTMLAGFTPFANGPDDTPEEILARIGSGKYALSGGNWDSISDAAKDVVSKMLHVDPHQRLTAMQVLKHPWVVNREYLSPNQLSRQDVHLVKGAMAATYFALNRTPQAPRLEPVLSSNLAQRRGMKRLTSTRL
The target is the same in experiment [9]. Particulars: at 1 µM.
For experiment [10], the target named is Ribosomal protein S6 kinase alpha-6 (Homo sapiens) (UniProt Q9UK32). Particulars: at 0.1 µM.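 Also: reported value is the mean inhibition of RSK4, from the GSK PKIS kinase inhibitor screen.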
Chain of Ribosomal protein S6 kinase alpha-6 (Homo sapiens) (Q9UK32 whole entry): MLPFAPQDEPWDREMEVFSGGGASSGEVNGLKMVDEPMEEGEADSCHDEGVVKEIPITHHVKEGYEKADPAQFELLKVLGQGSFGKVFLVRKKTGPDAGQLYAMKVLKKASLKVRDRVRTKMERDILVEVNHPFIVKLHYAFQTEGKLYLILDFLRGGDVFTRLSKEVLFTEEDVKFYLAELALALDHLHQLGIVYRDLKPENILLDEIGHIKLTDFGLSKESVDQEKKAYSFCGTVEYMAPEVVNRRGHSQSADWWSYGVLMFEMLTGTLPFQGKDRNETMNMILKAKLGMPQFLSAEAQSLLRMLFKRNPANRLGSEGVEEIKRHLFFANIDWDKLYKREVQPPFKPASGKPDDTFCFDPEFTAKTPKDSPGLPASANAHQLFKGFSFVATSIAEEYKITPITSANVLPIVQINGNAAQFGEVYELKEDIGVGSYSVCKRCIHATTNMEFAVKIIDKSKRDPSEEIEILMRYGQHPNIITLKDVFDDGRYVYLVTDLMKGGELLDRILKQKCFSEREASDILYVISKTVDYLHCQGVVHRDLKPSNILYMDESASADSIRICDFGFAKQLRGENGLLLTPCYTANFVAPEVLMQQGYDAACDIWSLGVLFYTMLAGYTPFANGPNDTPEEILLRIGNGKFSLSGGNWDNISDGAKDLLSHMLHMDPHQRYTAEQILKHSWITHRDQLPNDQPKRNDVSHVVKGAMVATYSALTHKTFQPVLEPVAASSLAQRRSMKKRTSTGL

Chain of Rho-associated protein kinase 2 (Homo sapiens) (O75116 whole entry, looked up): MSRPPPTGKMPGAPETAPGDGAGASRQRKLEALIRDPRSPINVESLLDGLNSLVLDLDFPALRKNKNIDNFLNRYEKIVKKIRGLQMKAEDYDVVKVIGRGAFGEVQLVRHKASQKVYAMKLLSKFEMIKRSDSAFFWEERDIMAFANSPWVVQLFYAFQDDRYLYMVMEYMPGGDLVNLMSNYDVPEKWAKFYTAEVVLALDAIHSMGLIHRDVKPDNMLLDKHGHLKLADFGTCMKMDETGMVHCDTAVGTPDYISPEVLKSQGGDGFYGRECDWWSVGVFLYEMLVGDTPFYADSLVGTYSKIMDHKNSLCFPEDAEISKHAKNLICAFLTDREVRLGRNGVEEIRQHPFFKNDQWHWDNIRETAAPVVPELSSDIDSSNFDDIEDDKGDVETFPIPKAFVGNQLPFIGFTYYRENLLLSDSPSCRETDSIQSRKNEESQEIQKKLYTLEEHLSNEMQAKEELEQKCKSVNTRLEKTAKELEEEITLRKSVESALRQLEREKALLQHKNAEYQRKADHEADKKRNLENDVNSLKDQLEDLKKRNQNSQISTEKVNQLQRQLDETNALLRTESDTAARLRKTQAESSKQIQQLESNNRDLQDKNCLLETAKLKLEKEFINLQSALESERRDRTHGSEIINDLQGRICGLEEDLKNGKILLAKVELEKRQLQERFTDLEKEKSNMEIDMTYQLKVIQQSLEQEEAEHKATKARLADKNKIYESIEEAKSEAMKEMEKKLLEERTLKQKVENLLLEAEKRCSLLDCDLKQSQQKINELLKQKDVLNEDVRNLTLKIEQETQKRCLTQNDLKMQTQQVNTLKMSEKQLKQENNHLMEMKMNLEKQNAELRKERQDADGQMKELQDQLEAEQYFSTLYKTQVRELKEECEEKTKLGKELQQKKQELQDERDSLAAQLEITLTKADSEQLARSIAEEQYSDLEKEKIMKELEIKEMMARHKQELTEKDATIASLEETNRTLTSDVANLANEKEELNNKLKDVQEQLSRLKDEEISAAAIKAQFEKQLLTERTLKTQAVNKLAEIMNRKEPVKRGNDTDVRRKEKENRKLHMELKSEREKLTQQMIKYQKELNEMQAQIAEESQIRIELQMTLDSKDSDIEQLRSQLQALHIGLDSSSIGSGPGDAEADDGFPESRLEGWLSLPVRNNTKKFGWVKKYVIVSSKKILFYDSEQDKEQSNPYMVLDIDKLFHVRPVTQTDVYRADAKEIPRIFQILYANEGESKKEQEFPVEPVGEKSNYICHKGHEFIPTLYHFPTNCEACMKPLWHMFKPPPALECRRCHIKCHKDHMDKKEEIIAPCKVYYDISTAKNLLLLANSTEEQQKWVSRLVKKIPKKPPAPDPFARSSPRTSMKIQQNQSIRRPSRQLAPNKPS

What is called inhibition is the change of the read-out against control, counted positive when it falls. Regarding `COc1cccc(-n2ncc3c(N/N=C/c4ccncc4)ncnc32)c1`, the inhibition in [1] came to 9.67%; in [2] it was 4.97%; in experiment [3], 19.4%; in experiment [4], 3.51%; in [5], 7.17%; in experiment [6] it was 1.43%. In addition, the inhibition turned out to be 4.26% in [7], 2.35% in experiment [8], 4.92% in experiment [9] and 2.25% in experiment [10].

With `NS(=O)(=O)c1ccc(-c2ccc3c(NC(=O)C4CC4)n[nH]c3c2)cc1`, the inhibition stood at 2.34% in experiment [1]; 0.8% in experiment [2]; 1.01% in experiment [3]; 1.47% in experiment [4]; 0.59% in experiment [5]; 0.4% in experiment [6]. The inhibition worked out at 1.28% in experiment [7], 0.45% in experiment [8], 2.46% in [9] and 1.52% in [10].

For `Fc1ccc(-c2ncn(C3CCNCC3)c2-c2ccnc(Oc3ccccc3)n2)cc1`, the inhibition is 1.62% in [1]; -0.24% in experiment [2]; 0.28% in experiment [3]; -0.66% in experiment [4]; -0.32% in [5]; -1.31% in experiment [6]. For the same compound, the inhibition in experiment [7] is -1.67%; in [8], 1.35%; in experiment [9], 0.51%; in [10], -0.22%.

Consider `COc1cc2c(cc1Nc1nc(Nc3ccsc3C(N)=O)c3cc[nH]c3n1)N(C(=O)CN(C)C)CCC2`, for which the inhibition in experiment [1] is 26.1%; in experiment [2] it was 3.13%; in [3] it was 23.2%; in experiment [4] it was 7.13%; in experiment [5], 34.8%; in experiment [6], -6.28%. Further, the inhibition in [7] was -1.3%; in experiment [8], 0.29%; in experiment [9], 7.85%; in experiment [10], 0.38%.

For the compound `CCn1c(-c2nonc2N)nc2c(C#CC(C)(C)O)ncc(OCC3CCNCC3)c21`, the inhibition in experiment [1] was found to be 13.7%; in experiment [2], 6.21%; in experiment [3], 27.5%; in experiment [4] it was 4.34%; in [5], 19.9%; in experiment [6] it was 4.16%. The inhibition was 19% in [7], 2.47% in experiment [8], 7.78% in experiment [9] and 2.29% in experiment [10].

With `CCn1c(-c2nonc2N)nc2c(C#CC(C)(C)O)ncc(OC[C@@H]3CCCN3)c21`, the inhibition in experiment [1] was 12.4%; in experiment [2], -0.51%; in [3], 10%; in experiment [4] it was -0.68%; in [5], 23.3%; in experiment [6], 3.35%. Besides, the inhibition is 24.9% in experiment [7], 2.02% in experiment [8], 13.3% in experiment [9] and -0.15% in experiment [10].

Turning to `CCn1c(-c2nonc2N)nc2c(C#CCN)ncc(OCCCN)c21`, the inhibition in experiment [1] was found to be 48.7%; in experiment [2], 10.6%; in [3], 53.7%; in experiment [4], 20.1%; in experiment [5], 68.3%; in experiment [6], 24.4%. Also, the inhibition came to 72.9% in [7], 7.65% in experiment [8], 48.5% in experiment [9] and 1.06% in experiment [10].

For the compound `NC(=O)c1sc(-n2cnc3cc(C(F)(F)F)ccc32)cc1OCc1ccccc1Br`, the inhibition in [1] is 0.79%; in [2], 0.92%; in [3], 1.05%; in experiment [4], 1.6%; in experiment [5], 2.97%; in [6], 3.26%. The inhibition came to 3.31% in experiment [7], 2.33% in [8], 1.83% in experiment [9] and 1.36% in [10].

In the case of `Nc1nonc1-c1nc2cnccc2n1C1CCCCC1`, the inhibition came out at 78.4% in experiment [1]; 42.4% in experiment [2]; 83.4% in [3]; 52.1% in experiment [4]; 86.4% in experiment [5]; 40.9% in experiment [6]. Moreover, the inhibition in experiment [7] worked out at 81.4%; in [8], 70%; in experiment [9], 92.6%; in experiment [10] it was 6.78%.

In the case of `CCn1c(-c2nonc2N)nc2c(C#CC(C)(C)O)nc(O[C@@H](CN)c3ccccc3)cc21`, the inhibition in experiment [1] stood at 51.7%; in [2], 11.5%; in experiment [3], 59.4%; in [4], 19.1%; in experiment [5] it was 71.6%; in [6], 18%. The inhibition in experiment [7] was determined as 69.5%; in experiment [8], 15.4%; in experiment [9], 69.9%; in [10], 4.01%.

On to `COc1cccc(COc2cc(-n3cnc4ccccc43)sc2C(N)=O)c1`, for which the inhibition was -0.3% in experiment [1]; -0.06% in experiment [2]; 0.84% in [3]; 0.37% in experiment [4]; 0.21% in experiment [5]; 0.89% in [6]. In addition, the inhibition in experiment [7] was -1.45%; in [8], -0.15%; in experiment [9], 1.4%; in [10] it was 1.09%.

As to `NS(=O)(=O)c1ccc(N/C=C2\C(=O)Nc3ccc4ncsc4c32)cc1`, the inhibition amounted to 33% in [1]; 12% in experiment [2]; 47.5% in [3]; 4.22% in [4]; 31.3% in experiment [5]; 6.13% in experiment [6]. Moreover, the inhibition in [7] was 36%; in experiment [8], 16.5%; in experiment [9], 66.1%; in experiment [10] it was 12.6%.

For the compound `COc1cc(C=NNc2ncnc3c2cnn3Cc2ccccc2)ccc1O`, the inhibition is 5.87% in experiment [1]; -0.21% in experiment [2]; 1.36% in experiment [3]; 1.68% in [4]; 3.82% in experiment [5]; 1.86% in experiment [6]. In addition, the inhibition was 3.94% in [7], -0.6% in experiment [8], 1.82% in experiment [9] and -1.29% in experiment [10].

With `Cc1cc(-c2ccco2)cc(C)c1/C=C/c1cncc(-c2nn[nH]n2)c1`, the inhibition in experiment [1] was found to be 1.58%; in [2], 0.76%; in experiment [3] it was 1.41%; in [4], 0.75%; in experiment [5], 1.35%; in experiment [6], 0.67%. For the same compound, the inhibition in experiment [7] is 0.7%; in experiment [8], 1.44%; in experiment [9], 0.92%; in [10], -0.24%.
